Screens as filed in PubChem BioAssay.
Sampled rows, rich in hits. Any-hit rate of the full collection: about 11%.
Sm TGR inh: S. mansoni TGR enzyme inhibition. Q962Y6. AID 485364. purified TGR, DTNB reduction, TNB absorbance 405 nm. 360,000 compounds, 3% hits. Potency, µM (top dose mostly 114 µM), hits mostly inhibitors; further: nearly all actives have a fitted effect of over 60% in size
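First, TGR (20 nM dispensed) and NADPH were mixed with compound. Second, a 15 min room-temperature incubation followed. Third, further NADPH and then DTNB were added to start the reaction. Finally, TNB absorbance was monitored kinetically.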
NS1 inh: influenza NS1 inhibition. 270,000 compounds, 0.4% hits. Potency, µM (doses to about 46.1 µM); calls by dose curve; further: actives are rising curves; nearly all actives have a fitted effect of over 50% in size
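Growth recovery, yeast-based: influenza A NS1 expressed in S. cerevisiae causes slow growth, and suppressors are detected by OD600. The parent strain without NS1 is used as positive control.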
AMA1-RON2 inh: disrupts binding of P. falciparum AMA1 to RON2 | Potency, µM (titrated, usually from 58.2 µM), hits mostly inhibitors | 360,000 compounds, 0.2% hits | AlphaScreen AMA1-biotinylated RON2 peptide binding; further: nearly all actives have a fitted effect of over 45% in size
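AMA1 (3D7) with his tag at 25 nM final met compounds first, then biotinylated RON2 peptide at 25 nM; detection used donor plus acceptor beads, 10 µg/mL apiece, read by AlphaScreen after 30 min at room temperature.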
Pf growth 48h: inhibits P. falciparum growth in the first generation, 48 h; Potency, µM (top dose mostly 28.7 µM), most hits filed as inhibitors; 310,000 compounds, 5.9% hits; P. falciparum luciferase growth in erythrocytes, 48 h
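Luminescence readout; reporter = integrated firefly luciferase in P. falciparum. RBC culture at 2% hematocrit, 0.1% parasitemia final, 37 C/5% CO2; decreased signal taken as growth inhibition.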
Pf growth 96h: P. falciparum growth inhibition at 96 hour, primary screen for plastid delayed-death inhibitors | P. falciparum luciferase reporter growth, 96 h | Potency, µM (titrated, usually from 28.7 µM), actives largely listed as inhibitors | 320,000 compounds, 6.9% hits
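Readout is luminescence from an integrated firefly luciferase in P. falciparum. Red cells, 2% hematocrit and 0.05% parasitemia final, were cultured with compound through two parasite generations (96 hours) at 37 C, 5% CO2.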
Hits are given with their value; - = inactive; ? = inconclusive; . = no result given; [ ] = remark or other dose. Unless noted, the call rests on the fitted dose curve; in most records, active means well fitted curve in the direction sought with a large enough effect; inconclusive means small, poorly fitted or top-dose-only effect, or another doubt; inactive means no such curve, though single readings can be large; an effect the other way counts as inactive or inconclusive.

SMILES | Sm TGR inh | NS1 inh | AMA1-RON2 inh | Pf growth 48h | Pf growth 96h
C=CCNC(=S)Nc1cccc2ccccc12 | - | - | - | - | -
COCCn1c(C)nnc1SCC(=O)NNC(=O)c1ccc(Br)cc1 | - | - | - | - | -
c1ccc(Oc2nc(-c3cccnc3)nc3ccccc23)cc1 | - | - | - | 10.4µM | ?
N#Cc1ccc(/C=N/N=C(N)N)cc1 | - | - | - | ? | .
COc1ccc(CC(NC(C)=O)C(=O)NC2CCN(c3c(Cc4ccccc4)c(C)nc4ncnn34)CC2)cc1OC (centres undefined) | - | - | . | 11.7µM | ?
O=C(NCCCN1CCOCC1)Nc1ccc(Cc2ccc(NC(=O)NCCCN3CCOCC3)cc2)cc1 | - | - | - | 2.62µM | 1.65µM
CCOC(=O)[C@H]1[C@H]2COc3ccc(Cl)cc3[C@@H]2N2C(=O)CN(Cc3ccc(C)cc3)C(=O)[C@@]12C | - | . | - | 11.7µM | ?
Cc1cc(C)nc(SCCn2c(N3CCC(C)CC3)nc3c2c(=O)n(C)c(=O)n3C)n1 | - | - | . | - | 2.3µM
CCC(C)NC(=O)CSc1ccc(Cl)cc1 (centres undefined) | - | - | ? | - | 3.3µM
CCn1cc(C(=O)N2CCN(c3cccc(Cl)c3)CC2)c(=O)c2cc(S(=O)(=O)N3CCOCC3)ccc21 | - | . | . | . | .
Cc1ccc(NC(=O)COC(=O)CCc2c(C)nc3ncnn3c2C)cc1 | . | . | - | . | .
O=C(NC1CCCC1)C1C(c2ccc(C(F)(F)F)cc2)=Nc2ccccc2N1C(=O)c1cccc(C(F)(F)F)c1 (centres undefined) | . | . | - | . | .
COC(=O)c1ccccc1NC(=O)CN1CCC(NC(=O)c2ccccc2C)CC1 | ? | - | - | ? | -
OCC[C@@H]1C[C@@H](O)[C@H](O)[C@]2(OCc3ccccc32)O1 | - | - | - | - | -
Fc1ccc2ncc3c(-c4ccccc4)n[nH]c3c2c1 | - | . | . | . | .
Cc1cn2c(=O)cc(COc3ccccc3NC(=O)c3ccco3)nc2s1 | - | . | . | . | .
O=C(Nc1ccc(N2CCCCC2)cc1)C1CCCN1S(=O)(=O)c1ccc(F)cc1 (centres undefined) | - | . | - | - | -
N#CC(c1ccccn1)c1ncc(C(F)(F)F)cc1Cl (centres undefined) | - | - | - | - | -
CC(NC(=O)c1ccc(Br)o1)C1CC2CCC1C2 (centres undefined) | - | - | - | - | 1µM
CC1CCC(C(=O)c2c(O)c3ccccc3oc2=O)CC1 (centres undefined) | - | - | - | . | -
Brc1ccc(-c2cnc3n2CCCC3)cc1 | - | - | - | ? | -[5.75 µM]
CCc1ccccc1NC(=O)CNC(=O)CNC(=O)c1cccs1 | - | . | - | - | -
Cc1cccc(Cn2c(=O)n(-c3ccc(Cl)c(Cl)c3)c(=O)c3c(C)c(C)sc32)c1 | - | . | . | . | .
CCc1cc2c(COC(=O)c3cc(S(=O)(=O)N4CCOCC4)ccc3F)cc(=O)oc2cc1O | - | . | - | ? | 14.7µM
CC1CCCCN1C(=O)COc1ccc(S(=O)(=O)N2CCCC2)cc1[N+](=O)[O-] (centres undefined) | - | . | - | - | 12µM
SMILES | Sm TGR inh | NS1 inh | AMA1-RON2 inh | Pf growth 48h | Pf growth 96h
CC(C)OCCCNC(=O)CCCn1c(=O)[nH]c2ccsc2c1=O | - | . | . | . | .
O=C(CCN1C(=O)c2cccc3cccc(c23)C1=O)Nc1ccccc1 | - | . | - | - | ?
CC(C)(C)OC(=O)N1CCN(c2ccc(NC(=O)c3ccco3)cc2)CC1 | - | - | - | 7.38µM | -
CC/C(=C(\c1ccc(O)cc1)c1ccc(OCCN(C)C)cc1)c1ccccc1 | - | - | ? | . | .
CCc1nc2ccccc2c(NC(=O)CN2CC(C)CC(C)C2)c1C (centres undefined) | - | - | - | - | 9.3µM
Cc1ccc(-c2nc(CS(=O)(=O)CC(=O)N3CC(C)CC(C)C3)c(C)o2)cc1 (centres undefined) | 2.24µM | - | - | - | ?
Cc1cc(C(=O)CCl)c(C)n1-c1cccc(S(=O)(=O)N2CCOCC2)c1 | 3.5µM | . | - | - | -
COc1ccc(C(=O)O)cc1S(=O)(=O)Nc1ccc(Oc2ccccc2)cc1 | - | . | - | ? | -
CC(C(=O)Nc1ccc2c(c1)OCCO2)c1ccc([N+](=O)[O-])cc1 (centres undefined) | - | - | - | 3.29µM | -
COC(=O)c1c(NC(=O)CC2SC(N)=NC2=O)sc2c1CCC(C)C2 (centres undefined) | ? | - | - | - | 3.7µM
C#CCOCCOCCOCCNc1nc(N2CCN(C(=O)[C@H]([C@@H](C)O)n3cc(CCCCN)nn3)CC2)nc(N2CCN(C(=O)[C@H]([C@@H](C)CC)n3cc(CCCCN)nn3)CC2)n1 | - | . | - | - | -
Cn1c(=O)[nH]c(=O)c2c1nc(N1CCCCC1)n2CCCSc1nc2ccccc2s1 | - | - | - | ? | 4.1µM
O=C(Cn1c(=O)n(Cc2ccco2)c(=O)c2ccccc21)Nc1ccc(Cl)cc1Cl | - | . | . | . | .
CCOc1cc(/C=N/NC(N)=S)cc(Br)c1OCc1ccccc1C | - | - | - | 13µM | .
Cc1ccc(C)c(OCc2cc(C(=O)N3CC[C@H](O)C3)no2)c1 | - | - | - | - | -
COc1cc(C(=O)Nc2ccc3ccccc3c2)cc(OC)c1OC | - | - | - | 5.2µM | 1.7µM
COc1cc(/C=C(\C#N)c2nc3ccccc3[nH]2)cc(OC)c1O | . | - | - | ? | -
CCCc1ccc(/C=C2\C(=O)c3ccccc3C(O)=C2C(=O)OCC)cc1 | 8.9µM | - | . | 4.7µM | ?
CCOc1ccccc1N1CCN(C(=O)c2c(CC)noc2C)CC1 | - | . | - | ? | -
N#Cc1ccc(Cl)cc1NC(=O)COC(=O)c1cccc(S(=O)(=O)N2CCOCC2)c1 | - | . | - | - | -
COC(=O)c1cccc(Nc2nc(-c3ccncc3)nc3ccccc23)c1 | - | - | - | 1.85µM | ?
COC(=O)C1=C(C)NC(C)=C(C(=O)OCCN(C)Cc2ccccc2)C1c1cccc([N+](=O)[O-])c1 (centres undefined) | - | - | - | 1.7µM | 2.1µM
CC1CN(CCCCOc2cccc(Oc3ccccc3)c2)CC(C)O1 (centres undefined) | ? | - | - | ? | ?
NNC(=O)c1oc2nc(-c3ccc(Cl)cc3)cc(-c3ccccc3)c2c1N | - | - | - | 4.1µM | 2.6µM
COc1cccc(NC(=O)COc2coc(CN3CCc4ccccc4C3)cc2=O)c1 | - | . | - | - | ?
SMILES | Sm TGR inh | NS1 inh | AMA1-RON2 inh | Pf growth 48h | Pf growth 96h
Cc1ccc(NC2=CC(=O)C(=O)c3ccccc32)cc1 | - | - | - | 0.522µM | 0.828µM
CS(=O)(=O)c1ccc([C@@H](O)[C@@H](COC(=O)CN)NC(=O)C(Cl)Cl)cc1 | . | . | . | ? | 1.9µM
CC[C@@]1(O)C(=O)OCc2c1cc1n(c2=O)Cc2cc3c(NC(=O)CN)cccc3nc2-1 | ? | - | - | ? | 7.38µM
COc1ccc(C(=O)NCc2ccc3c(c2)cc(C)n3C)cc1OC | - | . | - | ? | ?
CCCN(C(=O)/C=C/c1ccco1)c1c(N)n(Cc2ccccc2)c(=O)[nH]c1=O | 45µM | . | - | - | -
COC(=O)C1=C(\O)CCCC/C=C\1C(=O)O | . | . | - | . | .
